The record followed here is PubChem BioAssay (EPA / NIEHS).

Structures are written as SMILES. Records with an inconclusive call do not appear. Active and inactive are the calls of the source. The calls were made as follows: active = hit-call score of the fitted dose curve at least 0.9, where 1 is the maximum; inconclusive = response in the unintended direction; inactive = score below 0.9.

In the experiment the target is Hepatocyte nuclear factor 4-alpha (Homo sapiens) (UniProt P41235). In words: ATG_HNF4a_TRANS: Attagene TRANS-FACTORIAL HepG2 Assay for human Hepatocyte Nuclear Factor 4 alpha (HNF4a) (AID 2282982). The conditions noted are these: HepG2 HNF4a transactivation reporter, mRNA readout. As to the method: ATG_TRANS is a cell-based, multiplexed-readout assay that uses HepG2, a human liver cell line, with measurements taken at 24 hours after chemical dosing in a 24-well plate.ATG_HNF4a_TRANS is one of 30 assay component(s) measured or calculated from the ATG_TRANS assay. It is designed to make measurements of mRNA induction, a form of inducible reporter, as detected with fluorescence intensity signals by Reverse transcription polymerase chain reaction (RT-PCR) and Capillary electrophoresis technology.Data from the assay component ATG_HNF4a_TRANS was analyzed into 1 assay endpoint. This assay endpoint, ATG_HNF4a_TRANS, was analyzed in the positive analysis fitting direction relative to DMSO as the negative control and baseline of activity. Using a type of inducible reporter, measures of mRNA for gain-of-signal activity can be used to understand the reporter gene at the transcription factor-level as they relate to the gene HNF4A. Furthermore, this assay endpoint can be referred to as a primary readout, because this assay has produced multiple assay endpoints where this one serves a reporter gene function. To generalize the intended target to other relatable targets, this assay endpoint is annotated to the nuclear receptor intended target family, where the subfamily is orphan.
Chain of Hepatocyte nuclear factor 4-alpha (Homo sapiens) (P41235 whole entry, looked up): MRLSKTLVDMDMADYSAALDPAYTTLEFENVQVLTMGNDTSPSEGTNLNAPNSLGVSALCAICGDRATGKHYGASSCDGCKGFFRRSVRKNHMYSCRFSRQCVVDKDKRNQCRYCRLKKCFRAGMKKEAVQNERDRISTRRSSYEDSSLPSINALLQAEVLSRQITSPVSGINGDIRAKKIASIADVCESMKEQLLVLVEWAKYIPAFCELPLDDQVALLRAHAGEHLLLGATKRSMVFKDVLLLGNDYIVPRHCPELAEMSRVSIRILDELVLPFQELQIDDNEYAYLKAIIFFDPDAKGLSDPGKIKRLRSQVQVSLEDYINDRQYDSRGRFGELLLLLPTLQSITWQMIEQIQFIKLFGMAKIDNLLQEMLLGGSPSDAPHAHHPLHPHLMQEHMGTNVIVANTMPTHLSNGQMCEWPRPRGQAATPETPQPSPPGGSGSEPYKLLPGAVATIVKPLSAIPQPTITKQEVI
Human liver HepG2 cells are transiently transfected with multiple reporter transcription units (MRTUs) in 6-well plates using FuGene 6 reagent (Roche; 3 ml FuGene/1 mg DNA). The MRTU constructs are regulated by a cis-regulating element (promoter). […] A major difference between the CIS and TRANS system is that in CIS activities of endogenous TFs are measured, whereas the TRANS assay evaluates changes in activities of exogenous, chimeric NR-Gal4 proteins. […] At the end of 24 hour incubation, total RNA was isolated using TriZol reagent (Invitrogen). The isolated RNA is then reverse-transcribed using oligo(dT) primer and Mo-MLV reverse transcriptase (Invitrogen) with DNAse I (Ambion) treatment for 30 min. The one-tenth of the produced cDNA was amplified by PCR using Taq DNA polymerase (Invitrogen) and two reporter sequence-specific primers. The PCR products were fluorescently labeled by primer extension with 6-arboxyfluorescein (6-FAM) 5'-labeled reporter sequence-specific primer (2 min at 95 C, 20 s at 68 C and 10 min at 72 C) and these products were digested with 5U of HpaI (New England Biolabs) for 2h at 37 C. The fragments were purified using Qiaquick PCR columns (Qiagen), analyzed on an ABI 3130xL genetic analyzer (Applied Biosystems) with peak positions identified by using a set of X-rhodamine (ROX)-labeled MapMarker1000 molecular weight standards (BioVentures). The raw capillary electrophoresis data was processed using Attagraph software (Attagene).
`[As]#[In]`: the molecule was called inactive. As for `CCNS(=O)(=O)C(F)(F)C(F)(F)C(F)(F)C(F)(F)C(F)(F)C(F)(F)C(F)(F)C(F)(F)F`, the outcome was inactive. The same measure for `CCCSC(=O)N(CCC)CCC`: “inactive”; for `CO[C@@H]1[C@H](OC(=O)NC(=O)CCl)CC[C@]2(CO2)[C@H]1[C@@]1(C)O[C@@H]1CC=C(C)C`: “inactive”. The same measure for `CN(C)c1ccc(C(=O)c2ccc(N(C)C)cc2)cc1`: “inactive”.

As to `O=P(OCCCl)(OCCCl)OCCCl`, the result was inactive. Next, `CCCCCCCCOC(=O)c1ccc(C(=O)OCCCCCCCC)c(C(=O)OCCCCCCCC)c1`: “inactive”. As for `Nc1ccc([N+](=O)[O-])cc1`, the molecule was called inactive. Next, `C1=Cc2cccc3cccc1c23`: “inactive”; `CCC12COCN1COC2`: “inactive”. The same measure for `O=Cc1ccco1`: “inactive”; for `CCC[CH2][Sn]([Cl])([CH2]CCC)[CH2]CCC`: “inactive”; for `CCOC(=O)[C@]1(c2ccccc2)Oc2ccccc2[C@@H]1N`: “inactive”.

Regarding `O=C1CCCO1`, the molecule was classed as inactive. Regarding `Clc1ccccc1Cl`, the call was inactive.

Consider `COC(=O)Nc1nc2ccccc2[nH]1`, for which the call was inactive. The same measure for `CCCCCCCCn1sccc1=O`: “inactive”. The same measure for `C=CCc1ccc2c(c1)OCO2`: “inactive”; for `OCCCBr`: “inactive”. For `ClC1=C(Cl)[C@]2(Cl)[C@H]3[C@H]([C@@H]4C=C[C@H]3C4)[C@@]1(Cl)C2(Cl)Cl`, the result was inactive. `[Cl-].[Cl-].[Hg+2]`: the molecule was called inactive. Next, `C[C@]12C=CC3=C4CCC(=O)C=C4CC[C@H]3[C@@H]1CC[C@@H]2O`: “inactive”.

With `O=C(O)C1C2CCC(O2)C1C(=O)O` (stereo unspecified), the call was inactive. The same measure for `[O-][Cl+]O`: “inactive”. Consider `COc1cc(C=O)cc2c1[C@H](COC(N)=O)[C@]1(OC(C)=O)ON2C[C@H]2[C@@H]1N2C(C)=O`, for which the call was inactive.

Turning to `c1ccc(NNc2ccccc2)cc1`, the result was inactive.

For `CNC(=O)Oc1cccc2c1OC(C)(C)C2`, the outcome was inactive. With `CC(O)CCO` (stereo unspecified), the molecule was called inactive. Next, `Nc1ccc(N=Nc2ccccc2)cc1`: “inactive”. Next, `Clc1ccc(Cl)c(Cl)c1`: “inactive”; `CCCCOC(=O)c1ccccc1C(=O)OCc1ccccc1`: “inactive”; `Nc1cc(Cl)cc(C(=O)O)c1Cl`: “inactive”. The same measure for `Oc1ccc2ccc3cccc4ccc1c2c34`: “inactive”. In the case of `O=[N+]([O-])C(Br)(CO)CO`, the outcome was inactive. The same measure for `Cc1cc(N=Nc2ccccc2C)ccc1N`: “inactive”. In the case of `OCCOCCO`, the outcome was inactive.
